According to article PMC5540273 (PLoS ONE, 2017):

system: T1, PCTK1; settings: concentration: 1 μM, replicates: in singlicate; n = 1
T1 construct: gene CDK16
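Note: KINOMEscan kinase panel screen.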

Structure (SMILES)	%Inh [%]
CCn1c(-c2ccoc2)nc2cnccc21 [SB-733887]	9
CCS(=O)c1ccc(-c2coc3ccc(-c4nnc(C)o4)cc23)cc1 (centres unmarked)	0
Nc1ncnc2c1ncn2-c1ccc(Cl)cc1 [AH2635]	0
O=c1cc(N2CCOCC2)nc2n(Cc3ccc(F)c(Cl)c3)ccn12 [GSK2297099]	6
COc1ccc(CNC(=O)NC2CCN(c3ccnc(Nc4ccc(F)cc4)n3)C2)cc1 (centres unmarked) [GSK1379706]	0
COc1cc(Nc2ccnc3ccc(C(F)(F)F)cc23)cc(OC)c1OC [GW577382]	0
O=C(Nc1n[nH]c2nc(-c3ccccc3)c(Br)cc12)C1CC1 [SB-708998]	0
Nc1n[nH]c2nnc(-c3ccccc3)c(-c3ccccc3)c12 [GW554060]	0
CCc1nc(-c2cccc(C)c2)c(-c2ccncc2)s1	0
O=C(NCCNc1ccnc(Nc2ccc(F)cc2)n1)Nc1ccc2c(c1)OCO2 [GSK1379882]	14
Fc1cccc(CSc2nnc(-c3ccc4c(c3)CCO4)o2)c1	18
Cn1c(=O)c(F)c(Nc2ccc(I)cc2F)c2c(=O)n(OC[C@H](O)CO)cnc21	0
COc1cc(Nc2nccc(N3CCC(NC(=O)C4COc5ccccc5O4)C3)n2)cc(OC)c1OC (centres unmarked) [GSK1379761]	4
CCC(=O)c1c(-c2ccccc2)c2cc(Cl)ccc2c(=O)n1Cc1cc(S(C)(=O)=O)n(CCC(C)(C)O)n1	29
Nc1ncnc2c1ncn2-c1cccc(F)c1 [SKF-97560]	27
CCCNC(=O)Nc1ccc(Oc2ncnc3ccn(C)c23)cc1	15
COc1ccc(Nc2nccc(N3CCC(NS(=O)(=O)c4ccc(NC(C)=O)cc4)C3)n2)cc1 (centres unmarked) [GSK1379729]	0
COc1cc2ncn(-c3cc(OCc4ccncc4Br)c(C(N)=O)s3)c2cc1OC [GW854278]	0
CN1C(=O)C(Nc2cc(Cl)c(O)c(Cl)c2)=C(c2ccc(Cl)cc2)C1=O [SB-404321]	0

Structure (SMILES)	%Inh [%]
CCC(=O)c1c(-c2ccccc2)c2cc(Cl)ccc2c(=O)n1Cc1cc(S(C)(=O)=O)n(CC(F)F)n1	0
O=C1NC(=O)C(c2ccccc2)=C1Nc1cccc(O)c1 [SB-390534]	0
Cc1cccc(-c2cc(-c3c[nH]nc3-c3ccccn3)ccn2)c1 [GW679395]	5
Nc1nc(N)c2nc(-c3ccccc3)[nH]c2n1 [SKF-12778]	5
COc1ccc(-n2cnc3c(N)ncnc32)cc1 [SKF-97236]	0
COc1cccc(-n2cnc3c(N)ncnc32)c1 [SKF-97416]	15
FC(F)(F)c1ccc(-c2ncn(CCCN3CCOCC3)c2-c2ccncc2)cc1 [SB-217780]	10
Cc1nnc(-c2ccc3ncn(-c4ccc(S(C)=O)cc4)c3c2)o1 (centres unmarked)	0
COC(=O)c1c(-c2ccccc2)c2cc(Br)ccc2c(=O)n1Cc1ccc(NC(=O)CCC(=O)O)cc1	15
Cl.c1ccc(Cn2cnc3cc(Nc4ncnc5ccccc45)ccc32)cc1 [GW272142]	0
Cc1ccc(-c2ccc3c(ccc4sc5c(c43)NC[C@@H](C)N=C5N(C)C)n2)cn1	0
CN1C(=O)C(Nc2ccccc2)=C(c2ccccc2)C1=O [SB-300079]	0
COc1cc2nccc(Nc3ccc(OCc4ccc(NC(C)=O)cc4)cc3)c2cc1OC.Cl [GW440135]	9
COc1cc2ncn(-c3cc(OCCCc4ccccc4)c(C(N)=O)s3)c2cc1OC [GSK205189]	0
Cc1nnc(-c2ccc(C)c(-c3ccc(C(=O)O)cc3)c2)o1 [GW608005]	0
O=C(Nc1n[nH]c2cc(-c3ccccc3F)ccc12)C1CC1 [SB-733371]	0
CCC(=O)c1c(-c2ccccc2)c2cc(Cl)ccc2c(=O)n1Cc1cc(C(=O)NC2CC2)n(C)n1	1
CCC(=O)c1c(-c2ccccc2)c2cc(Cl)ccc2c(=O)n1Cc1ccc(C(=O)O)cc1	0

system: T2, PCTK2; settings: concentration: 1 μM, replicates: in singlicate; n = 1
T2 construct: gene CDK17

Structure (SMILES)	%Inh [%]
CCn1c(-c2ccoc2)nc2cnccc21 [SB-733887]	0
CCS(=O)c1ccc(-c2coc3ccc(-c4nnc(C)o4)cc23)cc1 (centres unmarked)	0
Nc1ncnc2c1ncn2-c1ccc(Cl)cc1 [AH2635]	0
O=c1cc(N2CCOCC2)nc2n(Cc3ccc(F)c(Cl)c3)ccn12 [GSK2297099]	10
COc1ccc(CNC(=O)NC2CCN(c3ccnc(Nc4ccc(F)cc4)n3)C2)cc1 (centres unmarked) [GSK1379706]	18
COc1cc(Nc2ccnc3ccc(C(F)(F)F)cc23)cc(OC)c1OC [GW577382]	0
O=C(Nc1n[nH]c2nc(-c3ccccc3)c(Br)cc12)C1CC1 [SB-708998]	0
Nc1n[nH]c2nnc(-c3ccccc3)c(-c3ccccc3)c12 [GW554060]	0
CCc1nc(-c2cccc(C)c2)c(-c2ccncc2)s1	1
O=C(NCCNc1ccnc(Nc2ccc(F)cc2)n1)Nc1ccc2c(c1)OCO2 [GSK1379882]	0
Fc1cccc(CSc2nnc(-c3ccc4c(c3)CCO4)o2)c1	1
Cn1c(=O)c(F)c(Nc2ccc(I)cc2F)c2c(=O)n(OC[C@H](O)CO)cnc21	11
COc1cc(Nc2nccc(N3CCC(NC(=O)C4COc5ccccc5O4)C3)n2)cc(OC)c1OC (centres unmarked) [GSK1379761]	0
CCC(=O)c1c(-c2ccccc2)c2cc(Cl)ccc2c(=O)n1Cc1cc(S(C)(=O)=O)n(CCC(C)(C)O)n1	21
Nc1ncnc2c1ncn2-c1cccc(F)c1 [SKF-97560]	1
CCCNC(=O)Nc1ccc(Oc2ncnc3ccn(C)c23)cc1	8
COc1ccc(Nc2nccc(N3CCC(NS(=O)(=O)c4ccc(NC(C)=O)cc4)C3)n2)cc1 (centres unmarked) [GSK1379729]	0
COc1cc2ncn(-c3cc(OCc4ccncc4Br)c(C(N)=O)s3)c2cc1OC [GW854278]	14
CN1C(=O)C(Nc2cc(Cl)c(O)c(Cl)c2)=C(c2ccc(Cl)cc2)C1=O [SB-404321]	5

Structure (SMILES)	%Inh [%]
CCC(=O)c1c(-c2ccccc2)c2cc(Cl)ccc2c(=O)n1Cc1cc(S(C)(=O)=O)n(CC(F)F)n1	4
O=C1NC(=O)C(c2ccccc2)=C1Nc1cccc(O)c1 [SB-390534]	6
Cc1cccc(-c2cc(-c3c[nH]nc3-c3ccccn3)ccn2)c1 [GW679395]	0
Nc1nc(N)c2nc(-c3ccccc3)[nH]c2n1 [SKF-12778]	0
COc1ccc(-n2cnc3c(N)ncnc32)cc1 [SKF-97236]	0
COc1cccc(-n2cnc3c(N)ncnc32)c1 [SKF-97416]	0
FC(F)(F)c1ccc(-c2ncn(CCCN3CCOCC3)c2-c2ccncc2)cc1 [SB-217780]	0
Cc1nnc(-c2ccc3ncn(-c4ccc(S(C)=O)cc4)c3c2)o1 (centres unmarked)	0
COC(=O)c1c(-c2ccccc2)c2cc(Br)ccc2c(=O)n1Cc1ccc(NC(=O)CCC(=O)O)cc1	7
Cl.c1ccc(Cn2cnc3cc(Nc4ncnc5ccccc45)ccc32)cc1 [GW272142]	0
Cc1ccc(-c2ccc3c(ccc4sc5c(c43)NC[C@@H](C)N=C5N(C)C)n2)cn1	0
CN1C(=O)C(Nc2ccccc2)=C(c2ccccc2)C1=O [SB-300079]	0
COc1cc2nccc(Nc3ccc(OCc4ccc(NC(C)=O)cc4)cc3)c2cc1OC.Cl [GW440135]	0
COc1cc2ncn(-c3cc(OCCCc4ccccc4)c(C(N)=O)s3)c2cc1OC [GSK205189]	0
Cc1nnc(-c2ccc(C)c(-c3ccc(C(=O)O)cc3)c2)o1 [GW608005]	0
O=C(Nc1n[nH]c2cc(-c3ccccc3F)ccc12)C1CC1 [SB-733371]	9
CCC(=O)c1c(-c2ccccc2)c2cc(Cl)ccc2c(=O)n1Cc1cc(C(=O)NC2CC2)n(C)n1	6
CCC(=O)c1c(-c2ccccc2)c2cc(Cl)ccc2c(=O)n1Cc1ccc(C(=O)O)cc1	0
